# TGFb inhibitor = TGF-b pathway inhibition; 410,000 compounds, 1.2% hits; Potency, µM (series often up to 46.1 µM), for the others: at the highest dose activity, negative = inhibition, most hits filed as inhibitors; HepG2 CAGA-GFP TGF-b/SMAD3 reporter, GFP fluorescence, 18 h; TGF-beta stimulated, 500 pg/mL final; also: % is scaled to controls: 0 for no effect and ±100 for the full control effect; nearly all actives have a fitted effect of over 65% in size
#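 HEPG2 CAGA-GFP, 1000 cells/well; 2 h settle, 37 C; cpd via pin tool; TGF-b 500 pg/mL final; 18 h, 37 C; GFP imaging ex488/em500-530; %Activity normalised to -TGF-b and +DMSO controls; CRC fit, curve class.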
# ATXN2 expr inh = reduces ATXN2 reporter expression in HEK-293 cells | HEK-293 ATXN2-luciferase reporter, luminescence, 24 h | AID 1745845 | 360,000 compounds, 0.72% hits | Potency, µM (titrated, usually from 57 µM), for the others: at the top dose activity change, negative = inhibition, most hits filed as inhibitors; also: % is scaled to controls: 0 for no effect and ±100 for the full control effect; nearly all actives have a fitted effect of over 55% in size
#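 qHTS (up to 57 uM final) was run with 24 h compound exposure of reporter cells at 37 °C. Each well was multiplexed: SteadyGlo luminescence measured ATXN2-luciferase expression after a fluorogenic Gly-Phe-AFC viability readout (25 uM final).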
# VP16 counter = Gal4-VP16 reporter inhibition counter-screen; Drosophila S2 Gal4-VP16 UAS-luciferase, luminescence, 20 h; 310,000 compounds, 3.5% hits; Potency, µM (series often up to 53.6 µM), without a hit: at the top dose activity, negative = inhibition, actives largely listed as inhibitors;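 also: Gal4-VP16 expression switched on by copper sulfate through the metallothionein promoter; % is scaled to controls: 0 for no effect and ±100 for the full control effect; nearly all actives have a fitted effect of over 50% in size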
# ATXN viability = reduces viability in counter-screen for ATXN expression inhibitors; S2 cells (HEK-293 line with an ATXN2-luciferase reporter) viability, CellTiter-Fluor protease fluorescence, 24 h; Potency, µM (highest dose often 56.7 µM), actives largely listed as cytotoxic; 400,000 compounds, 0.49% hits; also: nearly all actives have a fitted effect of over 40% in size
# RORg inh = ROR gamma (mouse) transcription inhibition; P51450; Drosophila S2 Gal4-RORgamma UAS-luciferase reporter, 20 h; Potency, µM (series often up to 53.6 µM), inactives show at the top dose activity change, negative = inhibition, usual class: inhibitors; 310,000 compounds, 5.4% hits; AID 2551; also: % is scaled to controls: 0 for no effect and ±100 for the full control effect; nearly all actives have a fitted effect of over 60% in size
# Target sequence (P51450 whole entry, looked up, the tested form may be a part): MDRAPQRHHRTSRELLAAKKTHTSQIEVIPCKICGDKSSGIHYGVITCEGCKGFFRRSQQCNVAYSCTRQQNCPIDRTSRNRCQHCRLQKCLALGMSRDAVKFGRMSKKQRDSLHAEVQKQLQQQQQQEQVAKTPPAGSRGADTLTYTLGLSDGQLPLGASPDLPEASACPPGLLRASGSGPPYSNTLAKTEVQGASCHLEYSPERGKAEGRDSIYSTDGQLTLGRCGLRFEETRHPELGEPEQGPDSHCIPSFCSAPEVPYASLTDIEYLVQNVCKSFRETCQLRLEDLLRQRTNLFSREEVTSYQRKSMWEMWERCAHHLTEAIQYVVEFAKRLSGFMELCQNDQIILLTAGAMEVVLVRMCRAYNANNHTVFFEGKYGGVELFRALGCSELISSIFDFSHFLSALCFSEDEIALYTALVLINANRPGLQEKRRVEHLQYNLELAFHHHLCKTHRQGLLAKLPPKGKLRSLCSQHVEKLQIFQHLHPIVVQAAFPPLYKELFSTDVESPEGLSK
#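 Stable Schneider cell line, Gal4 DNA-binding domain fused to ROR gamma, UAS-luciferase. Cmpd 1 hr RT → CuSO4 700 uM final → 20 hr RT → luciferase reagent 10 min → luminescence.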
# HepG2 tox = HepG2 cytotoxicity, counter-screen for TGF-b inhibitors. HepG2 CAGA-GFP viability, ATP luminescence, 18 h. Potency, µM (series often up to 46.1 µM), for inactives: top-dose activity change, negative = cytotoxicity, usual class: cytotoxic. 410,000 compounds, 0.76% hits. AID 588856
#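 HepG2 CAGA-GFP cells (1000/well, DMEM with 1% FBS) received compound, then TGF-beta at 500 pg/mL final, and were incubated 18 hours at 37 degrees C. Viability was read by CellTiter-Glo luminescence. Media-only wells were set as complete cell-killing and DMSO as no toxicity.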
# Active calls of the source: *; i = inactive; ? = inconclusive; · = no result given; [ ] = remark or other dose. Only some compounds are listed: those with a hit (about 6.3% of all), similar ones and a draw of the others. Calls follow the shape of the dose curve; as a rule, active = well fitted curve in the direction sought with a large enough effect; inconclusive = small, poorly fitted or top-dose-only effect, or another doubt; inactive = no such curve, though single readings can be large; an effect the other way counts as inactive or inconclusive. Potency is read from the fitted curve at half-maximal effect.
SMILES,TGFb inhibitor,ATXN2 expr inh,VP16 counter,ATXN viability,RORg inh,HepG2 tox
Cc1cc(C)cc(Cn2ncc(Cl)c(Cl)c2=O)c1,?,?,11µM*,?,?,-65%
O=C(CC(Nc1ccc(Cl)cc1)C(=O)O)c1ccccc1 (configuration not stated),-3%,126%,5µM*,i,5µM*,-13%
O=c1c(Cl)c(Cl)cnn1Cc1ccccc1Cl,?,8.9µM*,?,10µM*,1.1µM*,-104%
Cc1nc2c(OCCC3CCCCC3)cccn2c1N(C)C(=O)CCC1CCCC1,16µM*,?,·,?,·,18µM*
O=C(Nc1ncnc2sc3c(c12)CCCCC3)c1ccco1,-9%,-34%,?,i,?,-8%
O=c1[nH]c(N/N=C/c2ccccc2)nc2ccccc12,0%,13%,?,i,-27%,3%
c1ccc(CCNc2ncnc3ccccc23)cc1,-3%,4%,0.56µM*,i,1.1µM*,-12%
O=C(Nc1ncnc2sc3c(c12)CCCC3)c1ccncc1,-3%,-20%,11µM*,i,?,-6%
Cc1ccccc1NC(=O)CSc1nc(COc2ccccc2)nc2ccccc12,-33%,?,-23%,i,-38%,-21%
CC(=O)OC[C@@H]1O[C@@H](O/N=C2/C[C@@H](O)[C@@H](O)[C@@H]3[C@@H]4C(=O)N([C@@H](C)c5ccccc5)C(=O)[C@H]4CC[C@@H]23)[C@H](OC(C)=O)[C@H](OC(C)=O)[C@@H]1OC(C)=O,·,·,-3%[10 µM],·,-11%[10 µM],·
COc1ccc(-c2[nH]nc3nc(N4CCN(C(=O)c5ccoc5)CC4)cc(C(F)(F)F)c23)cc1,?,20µM*,·,20µM*,·,-39%
CC(C)(C)n1nnnc1C(c1ccc(C(F)(F)F)cc1)N(Cc1ccccc1)Cc1ccco1 (configuration not stated),-7%,-5%,4µM*,?,6.3µM*,-13%
O=C(NCc1ccccc1Cl)c1ccc2nc([C@H]3C[C@H](O)[C@@H](CO)O3)[nH]c2c1,1%,3%,·,i,·,3%
O=C(NC(=S)Nc1ccc(C(F)(F)F)cc1)c1csnn1,11%,4%,?,i,7.9µM*,3%
CCOC(=O)c1ccc(NC(=O)CN2Cc3ccccc3C2=O)cc1,-4%,·,·,·,·,4%
C=CCOc1ccc(/C=N/NC(=O)c2c(C)nc3ccc(Cl)cn23)cc1,11%,12%,10µM*,i,2.2µM*,4%
COc1ccc(S(=O)(=O)N2CCN(c3ccccc3OC)CC2)cc1-c1noc(C)n1,-19%,·,·,·,·,-1%
Cc1cccc(/C=N/n2c(-c3ccccn3)n[nH]c2=S)c1,·,·,18µM*,·,?,·
O=C(CCS(=O)(=O)c1nc(-c2cccs2)cc(C(F)(F)F)n1)Nc1cc(Br)ccc1O,2.5µM*,·,·,·,·,6.3µM*
CS(=O)(=O)N1CCC2(CCN(Cc3nccs3)CC2)CC1,·,·,2%,·,11%,·
CCNC(=S)NN(c1ccccc1)c1ccccc1,-2%,-6%,?,i,7.9µM*,1%
CC(C)(C)n1nnnc1C(c1ccc(F)cc1)N(Cc1ccc(F)cc1)Cc1ccco1 (configuration not stated),-18%,?,-11%[0.365 µM],i,11µM*,-32%
COC(=O)[C@H](Cc1ccccc1)NC(=O)O[C@@H]1C(=O)c2cc(Br)ccc2O[C@H]1c1ccc2c(c1)OCO2,·,·,5%,·,-4%,·
O=C1NC[C@H](CCCCN2C[C@@H](Cc3ccccc3)N(Cc3ccccc3)C(=O)C2=O)N(CCC2CCCCC2)C1=O,·,-2%,·,?,·,·
N/C(=N\OC(=O)c1cc([N+](=O)[O-])ccc1Cl)c1ccccn1,4%,-8%,?,?,4µM*,-31%
COc1ccc(CNC(=S)NC2CCCC2)cc1,?,6%,7.9µM*,i,8.9µM*,-32%
CCOc1cc(/C=N/Nc2ncnc(Cl)c2N)ccc1O,-11%,38%,?,?,20µM*,0%
